High-throughput results: PubChem BioAssay, National Center for Advancing Translational Sciences (NCATS)
Rows were chosen to be rich in hits. Some 19% of all compounds tested hit in one or more screens of this group.
HT1080 IDH1KD tx: HT-1080 IDH1 knockdown cell toxicity (counter line). HT-1080 IDH1 knockdown viability, ATP luminescence, 48 h. Potency, µM (highest dose often 46.1 µM), actives largely listed as cytotoxic. 2% of 360,000 active. AID 686971
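% activity derives from luminescence (CellTiter-Glo), normalised to DMSO and no-cell wells. HT-1080-IDH1KD cells, 750/well, had 48 h compound exposure at 37 °C.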
DT40 TDP1 no CPT: qHTS for Inhibitors of human tyrosyl-DNA phosphodiesterase 1 (TDP1): qHTS in cells in absence of CPT. DT40 Tdp1-/- hTDP1 cells, no CPT, ATP luminescence, 48 h. Potency, µM (top dose mostly 46.2 µM), actives largely listed as inhibitors. 15% of 420,000 active; note: nearly all actives have a fitted effect of over 55% in size
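Growth of hTDP1-complemented DT40 Tdp1-knockout cells is measured by ATP luminescence after at least 48 hr compound exposure at 37 °C, with DMSO substituting for the 20 nM CPT used in the parallel screen.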
ELG1 repair inh: ELG1-dependent DNA repair inhibition; Potency, µM (doses to about 46.1 µM), usual class: inhibitors; AID 504467; 2.3% of 330,000 active; HEK293T ELG1-luciferase reporter, luminescence, 16 h; DNA damage induced by 5-fluorouridine; note: nearly all actives have a fitted effect of over 55% in size
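HEK293T cells expressing luciferase-tagged ELG1 (2,000/well) received 5-Fluorouridine plus compound or DMSO for 16 hr at 37 °C. Luciferase was read by ONE-Glo luminescence after 30 min at room temperature.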
DT40 TDP1 CPT: DT40-hTDP1 cell growth loss with CPT | chicken DT40 Tdp1-/-;hTDP1 cells + 20 nM CPT, ATP luminescence, 48 h | Potency, µM (doses to about 46.2 µM), most hits filed as inhibitors | 12% of 420,000 active | AID 686979; note: nearly all actives have a fitted effect of over 55% in size
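Chicken DT40 Tdp1-/- cells complemented with human TDP1, 400 cells/well, exposed to compounds plus 20 nM camptothecin for at least 48 h at 37 C; viability read as ATP content by CellTiter-Glo luminescence.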
IL1B secr inh: blocks inflammasome-driven IL-1 beta release. THP-1 LPS/ATP IL-1B secretion, AlphaLISA, 16 h; hits give low values. activity change, % at 57.5 µM. 4.7% of 360,000 active. AID 743279; in the data active = activity change below about -50%; inconclusive = mostly about -30% to -49%
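Secreted IL-1B measured by AlphaLISA bead assay after 16 h compound exposure of THP-1 cells; compounds (final up to 57.5 uM) added 1 h before LPS (250 ng/mL) and ATP (1.25 mM) stimulation; lower signal means less secretion.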
HT1080NT lethal: kills 2HG-producing HT-1080-NT fibrosarcoma cells; HT-1080-NT fibrosarcoma viability, CellTiter-Glo ATP luminescence, 48 h; Potency, µM (series often up to 46.1 µM), hits mostly cytotoxic; 1.6% of 360,000 active; AID 686970;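 note: NT is the 2HG producing partner of a matched IDH1 knockdown line; nearly all actives have a fitted effect of over 55% in size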
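Read-out is CellTiter-Glo luminescence after 10 minutes at room temperature, following 48 hours' compound treatment of HT-1080-NT cells (750 cells/well, RPMI, 5% FBS, 37 degrees C).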
A number is an active result; – = inactive; ? = inconclusive; · = no result given; [ ] = dose if it differs, or a comment. Unless noted, calls come from the whole dose curve; as a rule, active = well fitted curve in the direction sought with a large enough effect; inconclusive = small, poorly fitted or top-dose-only effect, or another doubt; inactive = no such curve, though single readings can be large; an effect the other way counts as inactive or inconclusive.

SMILES | HT1080 IDH1KD tx | DT40 TDP1 no CPT | ELG1 repair inh | DT40 TDP1 CPT | IL1B secr inh | HT1080NT lethal
C[C@H](CO)N1C[C@H](C)[C@@H](CN(C)S(=O)(=O)c2ccc(Cl)cc2)Oc2ccc(NS(=O)(=O)c3ccccc3)cc2CC1=O | ? | ? | – | 10µM | – | –
Cc1ccc(-c2cc(C(F)(F)F)n3nc(C(=O)N4CCN5CCCC5C4)cc3n2)cc1 (stereo unspecified) | ? | ? | – | ? | -62 | ?
COc1ccc(N(CC(=O)NC2CCCC2)C(=O)Cn2nnc(-c3ccc(OC)c(OC)c3)n2)cc1 | – | – | – | – | – | –
CN1CCN(c2ccc(S(=O)(=O)N3CCOCC3)cc2NC(=O)C2CCCCC2)CC1 | – | – | · | – | – | –
O=C(/C=C/c1cc[n+](CC(=O)c2ccc3cccc4c3c2CC4)cc1)c1ccc2cccc3c2c1CC3 | – | ? | – | ? | – | –
CC(Oc1ccc(C(C)(C)C)cc1)c1ccnc2nc(/N=C/N(C)C)nn12 (stereo unspecified) | ? | ? | – | 16µM | – | –
CCNC(=S)N(CCc1ccccc1C)Cc1cc2cc(OC)c(OC)cc2[nH]c1=O | – | – | 9.2µM | – | – | –
CCOC(=O)Cn1c(COc2ccccc2OC)[n+](C)c2ccccc21 | – | – | · | ? | – | –
C=C1CCC2C(CC2(C)C)C(=O)CCC1O (stereo unspecified) | · | – | · | – | · | ·
Cc1ccc(NC(=O)C2CCN(S(=O)(=O)c3ccc4c(c3)oc(=O)n4C)CC2)cc1 | – | – | – | – | – | –
O=C(CSc1nc(-c2ccccc2)c(-c2ccccc2)o1)N1CCOCC1 | – | 16µM | ? | 29µM | – | –
Cc1cc(Cl)ccc1OCC(=O)NNC(=O)c1ccco1 | – | – | ? | – | – | –
O=C(NC1CCCCC1)C(c1ccc(C(F)(F)F)cc1)n1c(=O)c(-c2ccco2)nc2ccccc21 (stereo unspecified) | – | ? | · | 1.6µM | – | –
CCC/C(=N/NC(=O)c1ccccc1Cl)c1ccccc1 | – | – | – | – | – | –
COc1ccc(NC(=O)N(Cc2cc3cc(C)ccc3[nH]c2=O)CC2CCCO2)cc1 (stereo unspecified) | – | ? | ? | 18µM | ? | –
CCN(CC)C(=O)C1=C(C)N(Cc2ccc(C(C)(C)C)cc2)C(=O)C(CC(=O)NCCc2ccccn2)C1 (stereo unspecified) | – | ? | · | ? | – | –
CCOc1ccc2nc(N3CCCCCC3)sc2c1 | ? | – | ? | – | – | –
CC(=O)Nc1cccc(NC(=O)C(=O)NCC(c2ccco2)N2CCc3ccccc3C2)c1 (stereo unspecified) | – | 23.1µM | – | 16.4µM | – | –
Cc1cc(C)c2oc(C(=O)Nc3ccc(S(=O)(=O)N4CCCC(C)C4)cc3)cc(=O)c2c1 (stereo unspecified) | – | ? | ? | 15µM | – | –
COc1ccc(C2=Nc3ccc(F)cc3NC(c3cccc(C(F)(F)F)c3)=N2)cc1 | · | ? | · | 23µM | · | ·
CN1C(=O)CC(CC(=O)N2CCCCC2CCO)(c2cccc(F)c2)C1=O (stereo unspecified) | · | – | · | – | · | ·
O=C(COc1ccc(Cl)cc1)Nc1ccc2nc(SCC(=O)N3CCOCC3)sc2c1 | · | 15µM | · | ? | · | ·
COC(=O)c1cccc2c1NC(=O)C2=O | – | 20.6µM | – | – | – | –
Cc1oc2c(Cl)c(Cl)c(O)c(CN(C)C)c2c1C(=O)c1ccc(Cl)cc1 | – | ? | ? | ? | – | –
CC(=O)n1c(=O)oc2ccccc21 | – | – | · | – | – | –
SMILES | HT1080 IDH1KD tx | DT40 TDP1 no CPT | ELG1 repair inh | DT40 TDP1 CPT | IL1B secr inh | HT1080NT lethal
CCOC(=O)c1c(-c2cccs2)csc1NC(=O)CN(CC)CC | – | ? | – | ? | – | –
Cn1c(=O)c2cc(S(=O)(=O)Nc3cc(C(=O)O)cc(C(=O)O)c3)ccc2n(C)c1=O | – | – | ? | – | – | –
COc1ccc(OC)c(NC(=O)c2cccn2-c2nnc(N3CCCCC3)s2)c1 | · | ? | · | 21µM | · | ·
Cn1cccc1/C=C1\CCC/C(=C\c2cccn2C)C1=O | – | 29µM | ? | ? | ? | –
CCOC(=O)c1c(C)n(C)c2ccc(O)c(CN3CCN(C)CC3)c12 | – | – | – | – | – | –
CN(C)C(=O)CNC(=O)Cc1ccccc1 | · | – | · | – | · | ·
Cc1ccc(F)cc1C(=O)N1CCCCC1c1cc(C(=O)NC(C)C)no1 (stereo unspecified) | – | – | · | – | -55.7 | –
O=C(NC1CCN(C(=O)NCc2ccccc2)CC1)c1ccccc1 | – | – | – | – | – | –
CCN(CC)S(=O)(=O)c1ccc(N(C)C)c(NC(=O)CSCc2c(C)noc2C)c1 | – | ? | 21µM | ? | – | –
Cc1cccc(-n2ncc3c(=O)[nH]c(SCC(=O)N4CC(=O)Nc5ccccc54)nc32)c1 | – | 16.4µM | – | ? | – | –
Cc1cccc(OCC(O)Cn2c(N3CCCCC3)nc3c2c(=O)n(C)c(=O)n3C)c1 (stereo unspecified) | – | 16µM | ? | ? | – | –
N/C(=N\OC(=O)c1ccc(=O)n(Cc2ccc(Cl)cc2)c1)c1ccccn1 | – | ? | – | 21µM | – | ?
Cc1ccc(CNC(=O)Cn2c(=O)n(-c3ccc(C)cc3)c(=O)c3c2c2cc(C)ccc2n3C)cc1 | · | – | · | – | · | ·
Cc1ccc(OCCNS(=O)(=O)c2ccc(Cl)cc2)cc1 | – | – | – | – | – | ?
Cc1cnc(NC(=O)c2cc(S(=O)(=O)N(C)C)ccc2N2CCCC2)s1 | – | ? | ? | ? | -64 | –
C=CCN(C(=O)c1csnn1)C(C(=O)NCc1ccc(F)cc1)c1sccc1C (stereo unspecified) | – | – | – | ? | – | –
O=C(O)c1ccc(OCC(F)(F)F)nc1 | – | – | – | – | – | –
COc1cc(/C=C2\C(=O)N(CCC#N)N=C2C)ccc1OCC(=O)Nc1ccccc1 | – | ? | ? | ? | -61 | –
CCOC(=O)c1c(-c2ccccc2)oc2ccc(O)c(CN3CCN(C)CC3)c12 | ? | 2.3µM | – | 2.1µM | · | ?
Cc1ccc(-n2ncc3c(=O)[nH]c(SCC(=O)N4CC(=O)Nc5ccccc54)nc32)cc1 | – | – | – | – | – | –
CCOC(=O)C1C(=O)NC(c2ccccc2)=NC1c1ccc(F)cc1 (stereo unspecified) | – | – | – | – | – | –
C=CCNC(=S)N/N=C(\C)c1ccccn1 | ? | 0.0184µM | 0.184µM | 0.0103µM | – | ?
Cc1ccccc1S(=O)(=O)NC(=O)C1(C)CCN1C(=O)Cc1cccs1 (stereo unspecified) | – | – | · | – | – | –
S=C(NCC1CCCO1)N1CCN(c2nc(-c3ccccc3)cs2)CC1 (stereo unspecified) | – | ? | 23µM | ? | -58 | –
